Laboratory results taken from PubChem BioAssay (NCATS).
Several values for one entry are separate records, joined by “and”; a condition that tells them apart may be missing. Equal values may be shown once. Records with an inconclusive call do not appear. Activity calls are given as the source filed them. Unless noted, the call rests on the fitted dose curve; in most records, active means well fitted curve in the direction sought with a large enough effect; inconclusive means small, poorly fitted or top-dose-only effect, or another doubt; inactive means no such curve, though single readings can be large; an effect the other way counts as inactive or inconclusive.

Columns and labels:
[1] = qHTS assay for small molecule antagonists of peroxisome proliferator-activated receptor delta signaling (AID 588535; active means well fitted inhibition curve with a large enough effect in the signal ratio, with a control signal flat, not every such curve was filed as active; the % refers to the signal ratio;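 on max response: cells co-treated with a PPAR-delta agonist as stimulator during compound exposure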); conditions: HEK293T PPARd-UAS-bla, beta-lactamase FRET ratio, 18 h; 460 nm channel
Summary of the method: (§1)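 Antagonist-mode qHTS using GeneBLAzer PPAR-delta-UAS-bla HEK293T cells; compound exposure 18 hrs at 37 C over a titration. Ratiometric CCF4 fluorescence at 460/530 nm; concentration-response points fitted to the Hill equation.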

[2] = biological target: Peroxisome proliferator-activated receptor delta (Homo sapiens) (UniProt Q03181); assay: as above
Chain of Peroxisome proliferator-activated receptor delta (Homo sapiens) (Q03181 whole entry, looked up): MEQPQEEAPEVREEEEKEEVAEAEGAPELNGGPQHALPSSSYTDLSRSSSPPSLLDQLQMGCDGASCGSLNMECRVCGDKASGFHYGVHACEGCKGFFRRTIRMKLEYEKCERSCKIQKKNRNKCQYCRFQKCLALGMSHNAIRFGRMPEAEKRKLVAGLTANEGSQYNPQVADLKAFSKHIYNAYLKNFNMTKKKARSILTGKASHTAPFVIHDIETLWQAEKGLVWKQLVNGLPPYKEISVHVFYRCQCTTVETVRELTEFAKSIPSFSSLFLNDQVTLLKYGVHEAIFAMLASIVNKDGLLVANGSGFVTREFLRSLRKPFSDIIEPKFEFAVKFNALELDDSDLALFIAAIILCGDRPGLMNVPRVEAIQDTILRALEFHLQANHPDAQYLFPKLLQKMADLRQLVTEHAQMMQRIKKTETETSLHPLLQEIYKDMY
Summary of the method: as §1

[3] = biological target: Vitamin D3 receptor (Homo sapiens) (UniProt P11473); assay: qHTS assay for small molecule antagonists of vitamin D receptor signaling (AID 588541; calls by dose curve;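 further: receptor activated by calcitriol during compound treatment; series mostly up to about 77 µM; on the % scale 0 is the no-effect control and ±100 the full control effect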)
Chain of Vitamin D3 receptor (Homo sapiens) (P11473 whole entry, looked up): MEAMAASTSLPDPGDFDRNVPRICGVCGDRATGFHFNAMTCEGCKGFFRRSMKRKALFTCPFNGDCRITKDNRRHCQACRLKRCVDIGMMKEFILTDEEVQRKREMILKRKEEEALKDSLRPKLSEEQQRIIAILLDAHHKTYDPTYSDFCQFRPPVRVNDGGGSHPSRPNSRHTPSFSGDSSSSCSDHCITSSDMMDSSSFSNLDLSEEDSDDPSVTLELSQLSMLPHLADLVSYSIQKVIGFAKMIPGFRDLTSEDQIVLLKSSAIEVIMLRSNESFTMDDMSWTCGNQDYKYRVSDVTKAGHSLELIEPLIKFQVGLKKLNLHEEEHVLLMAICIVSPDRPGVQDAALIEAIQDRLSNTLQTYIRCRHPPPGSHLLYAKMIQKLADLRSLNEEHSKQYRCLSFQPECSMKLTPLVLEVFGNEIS
Summary of the method: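 Antagonist-mode beta-lactamase reporter assay: HEK293T VDR-UAS-bla cells were exposed to titrated compound alongside 1-alpha,25-dihydroxyvitamin D3 at 3 nM final for 16 h. Values were normalized to the 50 nM agonist control and DMSO basal, with IC50 and efficacy from Hill equation fits.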

[4] = biological target: Vitamin D3 receptor (Homo sapiens) (UniProt P11473); assay: qHTS assay for small molecule agonists of vitamin D receptor signaling (AID 588543; calls by dose curve;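 further: 0% = DMSO basal and 100% = reference agonist control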)
Summary of the method: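 Agonist-mode beta-lactamase reporter: HEK293T VDR-UAS-bla cells in charcoal-stripped 2% FBS, compound series 16 h 37 C, CCF4 2 h RT. EC50 from Hill fit, scaled against DMSO and 50 nM calcitriol control.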

[5] = qHTS assay for small molecule agonists of retinoid X receptor alpha signaling (AID 588544; calls by dose curve;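 on activation: 0% = DMSO basal wells and 100% = reference agonist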); conditions: HEK293T RXRa-UAS-bla, beta-lactamase reporter, 18 h; 530 nm emission
[6] = biological target: Retinoic acid receptor RXR-alpha (Homo sapiens) (UniProt P19793); assay: as above
Chain of Retinoic acid receptor RXR-alpha (Homo sapiens) (P19793 whole entry, looked up): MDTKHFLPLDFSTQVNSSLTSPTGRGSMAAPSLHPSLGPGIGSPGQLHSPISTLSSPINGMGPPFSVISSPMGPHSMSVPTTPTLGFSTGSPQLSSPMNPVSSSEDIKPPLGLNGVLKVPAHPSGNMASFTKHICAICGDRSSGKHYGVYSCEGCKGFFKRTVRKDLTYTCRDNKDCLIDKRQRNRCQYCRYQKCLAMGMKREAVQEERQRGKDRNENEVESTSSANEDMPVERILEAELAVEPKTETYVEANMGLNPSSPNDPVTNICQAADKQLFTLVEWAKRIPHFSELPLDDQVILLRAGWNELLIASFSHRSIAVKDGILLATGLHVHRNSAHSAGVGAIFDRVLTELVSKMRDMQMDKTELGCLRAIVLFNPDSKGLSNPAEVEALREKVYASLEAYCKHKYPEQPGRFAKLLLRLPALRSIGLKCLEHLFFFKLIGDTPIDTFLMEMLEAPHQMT

[7] = biological target: Thyroid hormone receptor beta (Homo sapiens) (UniProt P10828); assay: qHTS assay for small molecule agonists of thyroid hormone receptor beta signaling (AID 588545; calls by dose curve;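 further: 0% = DMSO only and 100% = 10 nM T3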)
Chain of Thyroid hormone receptor beta (Homo sapiens) (P10828 whole entry, looked up): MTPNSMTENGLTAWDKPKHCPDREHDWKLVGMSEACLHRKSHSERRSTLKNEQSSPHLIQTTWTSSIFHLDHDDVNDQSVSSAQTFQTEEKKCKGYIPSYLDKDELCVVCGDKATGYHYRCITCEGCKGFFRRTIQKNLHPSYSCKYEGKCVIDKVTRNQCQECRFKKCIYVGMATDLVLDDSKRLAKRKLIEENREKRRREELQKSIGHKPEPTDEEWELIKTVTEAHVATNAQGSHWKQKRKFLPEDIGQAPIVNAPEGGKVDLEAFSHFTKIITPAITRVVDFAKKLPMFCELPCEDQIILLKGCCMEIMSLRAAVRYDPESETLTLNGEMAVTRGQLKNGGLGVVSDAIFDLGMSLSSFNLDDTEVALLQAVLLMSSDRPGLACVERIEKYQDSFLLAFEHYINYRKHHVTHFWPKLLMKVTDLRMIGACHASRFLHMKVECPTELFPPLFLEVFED
Summary of the method: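 Compounds were tested as agonists in TR-UAS-bla-GripTite HEK 293 cells. After 18 hrs at 37 C, CCF4 substrate was added and fluorescence read after 2 hrs at room temperature.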

[8] = biological target: Voltage-gated inwardly rectifying potassium channel KCNH2 (Homo sapiens) (UniProt Q12809); assay: qHTS Assay for Small Molecule Inhibitors of the Human hERG Channel Activity (AID 588834);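 further: top concentration of the series differs between compounds; on the % scale 0 is the no-effect control and ±100 the full control effect; lower thallium flux fluorescence means stronger hERG block; nearly all actives have a fitted effect of over 50% in size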
Chain of Voltage-gated inwardly rectifying potassium channel KCNH2 (Homo sapiens) (Q12809 whole entry, looked up): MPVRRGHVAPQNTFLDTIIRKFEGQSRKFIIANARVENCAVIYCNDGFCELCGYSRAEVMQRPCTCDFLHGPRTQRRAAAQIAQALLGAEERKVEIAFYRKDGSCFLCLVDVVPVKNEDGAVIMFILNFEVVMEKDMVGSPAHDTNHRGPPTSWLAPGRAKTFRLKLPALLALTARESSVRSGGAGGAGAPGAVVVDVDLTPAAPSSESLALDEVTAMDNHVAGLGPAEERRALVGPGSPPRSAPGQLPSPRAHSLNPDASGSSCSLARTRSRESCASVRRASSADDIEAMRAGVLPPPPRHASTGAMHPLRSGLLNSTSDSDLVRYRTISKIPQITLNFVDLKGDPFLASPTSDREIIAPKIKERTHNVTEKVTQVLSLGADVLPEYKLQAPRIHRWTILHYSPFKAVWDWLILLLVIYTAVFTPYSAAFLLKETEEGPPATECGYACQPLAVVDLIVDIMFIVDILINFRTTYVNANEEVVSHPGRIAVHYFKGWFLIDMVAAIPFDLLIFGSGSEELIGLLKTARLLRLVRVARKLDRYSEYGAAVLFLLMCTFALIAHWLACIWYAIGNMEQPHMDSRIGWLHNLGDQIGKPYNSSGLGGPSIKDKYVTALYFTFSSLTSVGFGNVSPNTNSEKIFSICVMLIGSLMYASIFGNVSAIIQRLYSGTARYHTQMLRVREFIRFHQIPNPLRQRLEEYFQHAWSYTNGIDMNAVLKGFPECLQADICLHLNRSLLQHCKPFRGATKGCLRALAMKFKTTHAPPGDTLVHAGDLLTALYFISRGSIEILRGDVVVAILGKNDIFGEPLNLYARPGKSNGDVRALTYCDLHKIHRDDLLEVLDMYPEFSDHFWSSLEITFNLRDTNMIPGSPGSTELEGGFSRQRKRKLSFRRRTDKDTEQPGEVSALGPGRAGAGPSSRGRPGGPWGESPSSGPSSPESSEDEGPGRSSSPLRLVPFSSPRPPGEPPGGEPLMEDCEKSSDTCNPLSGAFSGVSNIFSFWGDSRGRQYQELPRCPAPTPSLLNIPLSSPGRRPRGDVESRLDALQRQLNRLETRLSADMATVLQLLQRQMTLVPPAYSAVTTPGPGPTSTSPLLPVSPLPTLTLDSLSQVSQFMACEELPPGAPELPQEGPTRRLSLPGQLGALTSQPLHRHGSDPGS
Summary of the method: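 hERG block measured as reduced thallium-dye (FluxOR) fluorescence after stimulation buffer addition, read over 2 min. Cells were hERG-BacMam-transduced U2OS exposed to compound ~10 min […]; concentration-response fitted with Hill equation for AC50.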

[9] = qHTS assay for small molecule agonists of the antioxidant response element (ARE) signaling pathway (AID 651741; active means well fitted activation curve with a large enough effect in the signal ratio; the % refers to the signal ratio; further: potency means the concentration at half of the fitted maximal effect); conditions: HepG2 ARE-bla reporter, beta-lactamase FRET ratio, 16 h
Summary of the method: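 Agonist activity is measured as ARE-driven beta-lactamase expression in a stable HepG2 reporter line, using 16 h compound treatment at 37 C and a FRET substrate fluorescence readout after 2 h.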

[10] = qHTS assay for small molecule activators of the p53 signaling pathway (AID 651743; active means well fitted activation curve with a large enough effect in the signal ratio, not every such curve was filed as active; the % refers to the signal ratio; further: potency means the concentration at half of the fitted maximal effect); conditions: HCT-116 p53RE-bla, beta-lactamase FRET ratio, 16 h; activation: stronger effect = higher value
Summary of the method: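 A beta-lactamase reporter under p53 response element control, stably carried by HCT-116 cells, reported pathway activation. Test compounds were applied for 16 hours at 37 C, and fluorescence was measured 2 hours after adding the B/G FRET substrate.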

[11] = qHTS assay for small molecule activators of the nuclear factor-kappa B (NF-kB) signaling pathway (AID 651749; active means well fitted activation curve with a large enough effect in the signal ratio; the % refers to the signal ratio; further: series mostly up to about 77 µM; % of control where 0% means no effect); conditions: NF-kB-bla ME-180 cells, beta-lactamase FRET ratio, 16 h; stronger effect = higher value
Summary of the method: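 FRET-based beta-lactamase detection in ME-180 cells reports NF-kB response-element-driven transcription following overnight (16 hr) compound treatment.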

[12] = qHTS assay for small molecule disruptors of the mitochondrial membrane potential - 1 hr assay (AID 651754; calls by dose curve; further: potency means the concentration at half of the fitted maximal effect; nearly all actives have a fitted effect of over 35% in size)
Summary of the method: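 Read-out: dye fluorescence at 490 nm ex/535 nm em (monomers) and 540 nm ex/590 nm em (aggregates) in HepG2 cells. Compound exposure 1 hr at 37C, followed by 30 min dye loading.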

[13] = biological target: Tumor necrosis factor (Homo sapiens) (UniProt P01375); assay: qHTS assay to identify small molecules that stimulate Tumor Necrosis Factor-alpha (TNF-alpha) secretion (AID 651757; active means well fitted curve in the direction sought with a large enough effect in the signal ratio; the % refers to the signal ratio; further: 0% is about no effect)
Chain of Tumor necrosis factor (Homo sapiens) (P01375 whole entry, looked up): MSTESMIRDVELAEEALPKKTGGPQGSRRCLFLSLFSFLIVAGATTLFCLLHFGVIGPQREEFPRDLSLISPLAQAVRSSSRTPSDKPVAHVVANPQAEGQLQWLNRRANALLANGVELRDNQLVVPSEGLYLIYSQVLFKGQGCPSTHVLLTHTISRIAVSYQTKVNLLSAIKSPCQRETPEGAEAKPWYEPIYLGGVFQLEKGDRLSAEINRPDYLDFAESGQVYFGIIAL
Summary of the method: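 THP-1 cells, 3000/well; compound 17 hrs, 37 C; add cryptate/XL665 anti-TNF-alpha antibody pair; 3 hr RT; TR-FRET (HTRF) read of secreted TNF-alpha. Quantitative HTS format.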

[14] = qHTS assay to identify small molecules that stimulate interleukin-8 (IL-8) secretion (AID 651758; active means well fitted activation curve with a large enough effect in the signal ratio; the % refers to the signal ratio; further: 0% is about no effect)
Summary of the method: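 Secreted IL-8 measured homogeneously by TR-FRET (two labelled anti-IL-8 antibodies, 1-3 h at room temperature) after a 16 h, 37 C compound treatment of THP-1 cells at 2000 cells/well.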

[15] = biological target: Peroxisome proliferator-activated receptor alpha (Homo sapiens) (UniProt Q07869); assay: qHTS assay for small molecule agonists of the peroxisome proliferator-activated receptor alpha (PPARalpha) signaling pathway (AID 651778); conditions: PathHunter PPARalpha complementation, chemiluminescence, 6 h; stronger effect = higher value; further: % of control where 0% means no effect
Chain of Peroxisome proliferator-activated receptor alpha (Homo sapiens) (Q07869 whole entry, looked up): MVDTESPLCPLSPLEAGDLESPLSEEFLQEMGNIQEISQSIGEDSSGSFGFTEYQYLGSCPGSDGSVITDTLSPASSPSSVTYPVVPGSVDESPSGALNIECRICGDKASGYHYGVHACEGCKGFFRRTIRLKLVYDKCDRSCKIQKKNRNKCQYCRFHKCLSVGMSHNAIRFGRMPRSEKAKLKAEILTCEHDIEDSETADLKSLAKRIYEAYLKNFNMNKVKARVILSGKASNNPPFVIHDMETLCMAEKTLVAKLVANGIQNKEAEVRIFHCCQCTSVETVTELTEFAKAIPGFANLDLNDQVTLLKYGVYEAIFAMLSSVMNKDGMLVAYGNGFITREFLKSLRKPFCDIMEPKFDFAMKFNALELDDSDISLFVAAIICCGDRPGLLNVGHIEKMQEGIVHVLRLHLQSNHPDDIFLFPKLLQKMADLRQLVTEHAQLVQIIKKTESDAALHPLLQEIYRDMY
Summary of the method: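 Chemiluminescence from complemented enzyme reported PPARalpha activation in cells after 6 hr of compound treatment at 37 C. The detection reagent was incubated for 60 min at room temperature, and compounds were scored as agonists.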

[16] = qHTS assay for small molecule agonists of the antioxidant response element (ARE) signaling pathway measured by Nrf2-dependant transcriptional activity (AID 720636; active means well fitted curve in the direction sought with a large enough effect in the repeat runs; an effect the other way counts as inactive or inconclusive;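 further: HepG2 cells with an ARE-driven luciferase reporter; % of control where 0% means no effect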)
Summary of the method: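 Attachment 6 hr at 37 C, then compound versus DMSO vehicle for 16 hr in ARE-luc HepG2 cells (1% dialyzed FBS); luminescence recorded 30 min after ONE-Glo addition at room temperature.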

[17] = qHTS assay for small molecule antagonists of the retinoid-related orphan receptor gamma (ROR-gamma) signaling pathway - cell viability counter screen (AID 720652; active means well fitted curve in the direction sought with a large enough effect in the repeat runs; an effect the other way counts as inactive or inconclusive;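 further: CHO reporter cells with doxycycline-induced ROR-gamma expression; series mostly up to about 92 µM; compound exposure lasted 16 hr before ATP read; on the % scale 0 is the no-effect control and ±100 the full control effect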)
Summary of the method: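 CHO RORE-LUC/TET-ROR line, 1,000 cells/well, 37 C 5% CO2 5 hr; cpd or DMSO + doxycycline induction, 16 hr. CellTiter-Glo, 30 min RT, luminescence = ATP content.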

[18] = qHTS assay for small molecule agonists of the antioxidant response element (ARE) signaling pathway measured by Nrf2-dependant transcriptional activity - cell viability counter screen (AID 720653; active means well fitted curve in the direction sought with a large enough effect in the repeat runs; an effect the other way counts as inactive or inconclusive; further: on the % scale 0 is the no-effect control and ±100 the full control effect); conditions: ARE-bla HepG2 viability, CellTiter-Glo ATP luminescence, 16 h; stronger effect = lower value
Summary of the method: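 Cytotoxicity counter screen: intracellular ATP quantified by CellTiter-Glo luminescence in the same ARE-bla HepG2 plates, after 16 h compound exposure and a 2 h beta-lactamase substrate step.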

[19] = qHTS assay for cell viability of HEK293 cells (AID 743288); conditions: ATP luminescence (CellTiter-Glo), 18 h, stronger effect = lower value; further: on the % scale 0 is the no-effect control and ±100 the full control effect; nearly all actives have a fitted effect of over 50% in size
Summary of the method: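 Readout is luciferase-coupled ATP content (CellTiter-Glo luminescence, 30 min room temperature) as a measure of metabolically competent cells. Parental HEK293 cells were plated 5 h or more before compound addition, then treated 18 h at 37 C.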

[20] = qHTS assay for cell viability of the p53RE-bla HCT-116 cell line (AID 743292); further: potency means the concentration at half of the fitted maximal effect; nearly all actives have a fitted effect of over 55% in size
Summary of the method: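 Compound-exposed HCT-116 (p53RE-bla) cells, 4,000 per well, were kept 16 h at 37 C following a 5 h preincubation. Cell number was estimated from total ATP by CellTiter-Glo luminescence read after 30 min at room temperature.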

[21] = Counterscreen qHTS for small molecule stabilizers of the endoplasmic reticulum resident proteome: GLuc-NoTag assay (AID 1508627);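 further: SH-SY5Y cells given compound then 100 nM thapsigargin to empty ER calcium; series mostly up to about 76 µM; 0% = thapsigargin alone and -100% = DMSO vehicle control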
Summary of the method: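 Counterscreen line: SH-SY5Y-GLuc-NoTag cells, treated with compound 19 hr before a 4 hr, 100 nM thapsigargin calcium depletion. Secreted Gaussia luciferase in the medium was measured by luminescence after coelenterazine was added (0.07x final), with cells unlysed.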

[22] = Confirmatory qHTS for small molecule stabilizers of the endoplasmic reticulum resident proteome: Secreted ER Calcium Modulated Protein (SERCaMP) assay (AID 1508628);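 further: SH-SY5Y cells given compound 16 h then thapsigargin 100 nM for 4 h; series mostly up to about 76 µM; on the % scale 0 is the no-effect control and ±100 the full control effect; nearly all actives have a fitted effect of over 40% in size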
Summary of the method: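 GLuc-SERCaMP-expressing SH-SY5Y cells, pretreated 16 h with compound, are challenged with thapsigargin to empty ER calcium stores; after 4 h, coelenterazine is added directly to the medium and luminescence is imaged.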

[23] = Cell Viability qHTS for small molecule stabilizers of the endoplasmic reticulum resident proteome (AID 1508629); conditions: cell viability counter-screen, 100 nM thapsigargin for final 4 h;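 further: human SH-SY5Y neuroblastoma cells carrying the GLuc-SERCaMP reporter; compound exposure about 46 h in total before the viability read; on the % scale 0 is the no-effect control and ±100 the full control effect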
[24] = biological target: Nuclear receptor subfamily 1 group I member 2 (Rattus norvegicus) (UniProt Q9R1A7); assay: qHTS assay for small molecule activators of the rat pregnane X receptor (rPXR) signaling pathway (AID 651751; call rule not given here; further: 0% is about no effect); conditions: rPXR reporter cells, luciferase (One-Glo), 24 h
Chain of Nuclear receptor subfamily 1 group I member 2 (Rattus norvegicus) (Q9R1A7 whole entry, looked up): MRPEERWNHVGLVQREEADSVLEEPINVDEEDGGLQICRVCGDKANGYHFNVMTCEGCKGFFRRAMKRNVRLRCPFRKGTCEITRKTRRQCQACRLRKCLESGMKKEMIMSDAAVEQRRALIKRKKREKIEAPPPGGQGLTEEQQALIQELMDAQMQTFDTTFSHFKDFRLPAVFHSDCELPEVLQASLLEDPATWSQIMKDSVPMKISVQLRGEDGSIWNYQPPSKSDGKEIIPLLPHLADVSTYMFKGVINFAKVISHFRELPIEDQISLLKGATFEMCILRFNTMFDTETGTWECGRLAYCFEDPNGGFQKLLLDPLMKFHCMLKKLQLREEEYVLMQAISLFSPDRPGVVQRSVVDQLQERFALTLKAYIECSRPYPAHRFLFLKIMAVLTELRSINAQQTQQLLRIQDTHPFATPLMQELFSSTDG

CC(C)(c1cc(Br)c(O)c(Br)c1)c1cc(Br)c(O)c(Br)c1
4.03% and -9.48% and 2.35%: max response [5]
inactive: outcome [2] | outcome [3] | outcome [4] | outcome [6] | outcome [7] | Potency [8] | activation [11] 2.39% and 3.54% and 2.16% | Potency [13] | outcome [14] | max response [15] -7.23% and -3.95% and -1.86% | outcome [16] | outcome [17] | max response [18] 4.4% and -1.06% and -0.187% | max response [19] 5.04% and -1.46% and -3.35% | Potency [21] | Potency [22] | max response [23] 18.1% and 32.8% and -0.114% | max response [24] 4.59% and 7.9% and 1.02%
-3.55% and -29% and 5.87%: max response [1]
active: Potency [9] 29.8 µM and 23.7 µM and 48.6 µM | Potency [10] 28.2 µM | Potency [12] 18.8 µM | Potency [20] 44.7 µM
